# CD40 NFkB inh: CD40 pathway inhibition in BL2 cells | inhibition, % at 10 µM | BL2 NF-kB luciferase reporter, CD40L-induced, 4 h | AID 1053188 | 0.94% of 83,000 active;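 active = mean inhibition of at least 50% with a set share of replicates also reaching that level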;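 also: 0% = neutral control wells and 100% = IKK inhibitor VII at 50 µM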
# The depositor's hits bear a star; + = active, no number; ! = not confirmed by another sample; [ ] = another dose, or the depositor's remark. The entries come from a sample that favours hits as a whole.
SMILES,CD40 NFkB inh
COc1ccc(NC(=O)N(C)C[C@@H]2Oc3c(NS(=O)(=O)c4ccc(F)cc4)cccc3C(=O)N([C@@H](C)CO)C[C@H]2C)cc1,-9
O=C(CN1CCOCC1)N[C@H]1CC[C@H](CCNC(=O)C2CCCC2)O[C@H]1CO,-4
C[C@H]1CN([C@@H](C)CO)C(=O)c2c(c3ccccc3n2C)-c2ccccc2CO[C@H]1CN(C)S(=O)(=O)c1ccc([N+](=O)[O-])cc1,73*[25 µM]
CC(=O)N(C)C[C@@H]1Oc2c(NS(C)(=O)=O)cccc2C(=O)N(C)C[C@@H]1C,3
O=C(C1CCCC1)N1CC(=O)N2[C@H](C1)[C@@H](c1ccc(C#CCc3ccccc3)cc1)[C@@H]2CO,51*
O=C1C=CC(=O)C2=C1C1c3ccccc3C2c2ccccc21,59*[25 µM]
CCCC#Cc1ccc([C@H]2[C@H](C#N)N(S(C)(=O)=O)[C@H]2CO)cc1,1[25 µM]
CCCC#Cc1ccc2c(c1)[C@@H]1[C@@H](CCN1C(=O)C1CCCCC1)[C@@H](CO)N2,3[25 µM]
CNc1ccc(C(=O)OCC(=O)NC(=O)NC2CCCCC2)cc1[N+](=O)[O-],3
C[C@@H]1CN(C)C(=O)c2cc(NS(C)(=O)=O)ccc2O[C@@H]1CN(C)C,-4
C[C@@H]1CN([C@H](C)CO)C(=O)c2cc(NC(=O)Nc3ccc4c(c3)OCO4)ccc2O[C@H]1CN(C)C,0[25 µM]
C[C@H]1CN(C)C(=O)Cc2cc([N+](=O)[O-])ccc2O[C@H]1CN(C)C(=O)OC(C)(C)C,1
COc1ccc(Br)c(C(=O)NCCC(C)C)c1,0
C[C@H](CO)N1C[C@H](C)[C@H](CN(C)S(=O)(=O)c2ccc([N+](=O)[O-])cc2)OCc2ccccc2-c2c(n(C)c3ccccc23)C1=O,63*[25 µM]
CC(=O)Nc1ccc2c(c1)C(=O)N(C)C[C@@H](C)[C@H](CN(C)S(C)(=O)=O)O2,-6
O=C1C=C(c2c(O)ccc3ccccc23)c2ccccc2C1=O,73*
C[C@@H]1CN([C@H](C)CO)C(=O)c2cc(NC(=O)CCC(F)(F)F)ccc2O[C@H]1CN(C)Cc1ccc(Oc2ccccc2)cc1,-4
COc1cccc(NC(=O)/C=C/c2ccc(Cl)cc2)c1,16[25 µM]
N#C[C@@H]1[C@@H](c2ccc(C#Cc3cccc(F)c3)cc2)[C@@H](CO)N1C(=O)C1CC1,3
COc1cccc(/C=N/NC(=O)CCn2nnc3ccccc32)c1,-14
COc1cccc(C(=O)Nc2ccc3c(c2)OC[C@@H](C)NC[C@@H](C)[C@H](OC)CN(C)C3=O)c1,6
C[C@@H]1CN([C@@H](C)CO)C(=O)c2cc(NC(=O)CCN3CCOCC3)ccc2O[C@@H]1CN(C)Cc1ccc(C(F)(F)F)cc1,9[25 µM]
COc1ccc2c3c([nH]c2c1)[C@H](CO)NCC31CN(C(=O)Nc2ccc3c(c2)OCO3)C1,6[25 µM]
CC(C)[C@@H](C)NC(=O)N(C)C[C@H]1OCc2ccccc2-c2ccccc2C(=O)N([C@@H](C)CO)C[C@H]1C,-5
O=C(NCc1ccc2c(c1)OCO2)c1cccc(N2CCCC2=O)c1,0
SMILES,CD40 NFkB inh
O=C(Nc1ccccc1F)N1C[C@H]2[C@@H](c3ccccc31)[C@H](CO)N2C(=O)Cc1cccnc1,-15[25 µM]
CC(=O)Nc1cccc2c1O[C@H](CN(C)C(C)=O)[C@H](C)CN(C)C2=O,5
COc1ccc(C#Cc2ccc([C@H]3[C@@H](CO)N4CCCCN(C)C[C@@H]34)cc2)cc1,+[25 µM]
COc1cccc2c1C(=O)c1c(O)c3c(c(O)c1C2=O)C[C@@](O)(C(C)=O)C[C@@H]3OC1CC(N)C(O)C(C)O1 (stereo partly specified),87*[25 µM]
C[C@@H]1CN([C@@H](C)CO)C(=O)c2ccccc2-c2ccccc2CO[C@@H]1CN(C)C(=O)c1ccccc1,-14
O=C1C(=Cc2ccccc2[N+](=O)[O-])Cc2ccccc21,50*
CN1C[C@@H]2[C@H](c3ccccc31)[C@@H](CO)N2C(=O)C1CCCC1,-49
CC(C)C#Cc1ccc([C@H]2[C@@H](C#N)N(C(=O)C3CC3)[C@@H]2CO)cc1,10[25 µM]
O=C(Nc1ccccc1)N1CCCCN2[C@@H](CO)[C@@H](c3ccc(C#Cc4ccccc4)cc3)[C@@H]2C1,28
CC(=O)N(C)C[C@@H]1Oc2c(cccc2N(C)C)C(=O)N(C)C[C@@H]1C,8
CCCNC(=O)[C@H]1[C@H](CO)[C@H]2Cn3c(ccc(-c4ccc(OC)cc4)c3=O)[C@@H]1N2CC,5[25 µM]
C[C@H](CO)N1C[C@H](C)[C@H](CN(C)Cc2ccncc2)Oc2c(NC(=O)C3CCOCC3)cccc2C1=O,9[25 µM]
C[C@@H]1CN([C@H](C)CO)C(=O)c2c(c3ccccc3n2C)-c2ccccc2CO[C@H]1CN(C)C(=O)Nc1cccc(C(F)(F)F)c1,38[25 µM]
Cc1cnc(NC(=O)COc2ccc3c(c2)CCC3)s1,5
CCc1nc2ccccc2n1Cc1ccc(OC)c(OC)c1,5
COc1ccc2cc3c(N)nn(C(=O)c4cccc(F)c4)c3nc2c1,-1
COc1ccc(C=Cc2ccc3ccccc3n2)c(OC)c1,49*
COc1ccc(CN(CCC(c2ccc(F)cc2)C2CCOC(C)(C)C2)C(=O)c2ccco2)cc1 (stereo unspecified),37*
N#C[C@@H]1[C@@H](c2ccc(-c3cccc(F)c3)cc2)[C@@H](CO)N1C(=O)NC1CCCCC1,12
COc1cccc(CN(C)C[C@@H]2OCc3ccccc3-c3c(n(C)c4ccccc34)C(=O)N([C@H](C)CO)C[C@@H]2C)c1,9
Cc1ccccc1NC(=O)C[C@H]1CC[C@H]2[C@@H](COc3ccc(NC(=O)NC(C)C)cc3C(=O)N2C)O1,0[25 µM]
CO[C@H]1CN(C)C(=O)c2cc(NC(=O)NC3CCCCC3)ccc2OC[C@H](C)N(C)C[C@@H]1C,3
CC(S(=O)(=O)c1ccccc1)S(=O)(=O)c1ccccc1,6
O=C(O)CCSc1nc2ccccc2s1,14
CC1(C)CC(=Cc2ccccc2[N+](=O)[O-])C(=O)c2ccccc21,-21
SMILES,CD40 NFkB inh
Cn1cnc(S(=O)(=O)N2CC[C@@H]3[C@@H](CO)Nc4ccc(-c5ccccc5F)cc4[C@@H]32)c1,-11[25 µM]
Cc1ccccc1S(=O)(=O)N1CCCCN2[C@H](C1)[C@H](c1ccc(-c3cccc(F)c3)cc1)[C@@H]2CO,12[25 µM]
CC=Cc1ccc2n(c1=O)C[C@H]1[C@H](CO)[C@@H](C(=O)NC3CCC3)N(C(=O)C3CCC3)[C@@H]21 (mixture of isomers),7
C[C@@H]1CN([C@H](C)CO)C(=O)CCCn2cc(nn2)CO[C@@H]1CN(C)C(=O)Nc1ccc(C(F)(F)F)cc1,-4
CN(C)C(=O)c1ccc(-c2ccc([C@@H]3[C@@H](C#N)N(C(=O)C4CC4)[C@H]3CO)cc2)cc1,-7
COc1ccc(CNC(=O)N(C)C[C@H]2OCc3ccccc3-c3ccccc3C(=O)N([C@@H](C)CO)C[C@@H]2C)cc1,-10[25 µM]
C[C@H]1CN([C@@H](C)CO)C(=O)Cc2cc(NC(=O)Cc3cn(C)c4ccccc34)ccc2O[C@H]1CN(C)Cc1ccc(C(F)(F)F)cc1,76*[25 µM]
C[C@H](CO)N1C[C@H](C)[C@@H](CN(C)Cc2ccc(Oc3ccccc3)cc2)Oc2c(NC(=O)c3ccncc3)cccc2C1=O,34
CN1C(=O)/C(=N\OC(=O)c2cccc3ccccc23)c2ccccc21,99*
c1ccc2sc(-c3ccc4c(c3)OCO4)nc2c1,53*
Cc1noc(C)c1S(=O)(=O)N(C)C[C@@H]1OCc2ccccc2-c2c(n(C)c3ccccc23)C(=O)N([C@H](C)CO)C[C@H]1C,45[25 µM]

# Assay outcomes deposited in PubChem BioAssay by Broad Institute.
